# hgDAF-12 ag – hgDAF-12 agonism, primary luciferase screen; HEK293 GAL4-hgDAF12 UAS-luciferase reporter, agonist luminescence; normalized to butyrate control; activation, % at 6.8 µM; 1.8% of 370,000 active;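 active = activation above a cutoff set at the mean of all screened compounds plus 3 SD, cut at about 10% in these data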;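 note: 0% = DMSO wells and 100% = sodium butyrate wells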
# ssDAF12 agonist – S. stercoralis DAF-12 activation, primary screen. HEK293 ssDAF-12/GRIP1 lit1-tk-luc reporter, luminescence; % of 3 µM dafachronic acid response. activation, % at 6.8 µM. 1% of 370,000 active. AID 652126;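 active = activation above the mean over all tested compounds plus 3 SD, cut at about 0.9% in these data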;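 note: 0% = DMSO-only wells and 100% = 3 µM delta7-dafachronic acid wells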
# hcDAF12 agonist – H. contortus DAF-12 activation, primary screen. HEK293 hcDAF-12 lit1-tk-luc reporter, luminescence; 0% DMSO, 100% Δ7-dafachronic acid. activation, % at 6.8 µM. 1.4% of 370,000 active. AID 652067;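 active = activation above the mean of all tested compounds plus 3 SD, cut at about 5.5% in these data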;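 note: 100% = response to 3 µM Δ7-dafachronic acid high control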
# DAX1 inh-1 – inhibits human nuclear receptor DAX1. P51843. HEK293 Gal4-DAX1 luciferase reporter, luminescence. inhibition, % at 6.75 µM. 0.99% of 340,000 active;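 active = inhibition above the mean over all tested compounds plus 3 SD, cut at about 4.2% in these data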;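 note: 0% = DAX1-transfected cells with DMSO and 100% = empty-vector control cells with DMSO; inhibition shows as a rise in luminescence from relieved DAX1 repression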
# DAX1 inh-2 – DAX1 (NR0B1) inhibition, primary screen; HEK293T StAR-luciferase reporter, SF-1/DAX-1 repression relief; inhibition, % at 6.8 µM; 1.1% of 370,000 active;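 active = inhibition above the mean over all tested compounds plus 3 SD, cut at about 3.6% in these data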;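 note: 0% = DAX-1 cells with DMSO and 100% = cells lacking DAX-1 with DMSO; higher inhibition means more luminescence from relief of DAX-1 repression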
# DAX1 conf – NR0B1 (human) inhibition, confirmation | shares compounds with DAX1 inh-2 | HEK293T StAR-promoter luciferase reporter, SF-1/DAX-1 repression | inhibition, % at 6.8 µM | 87% of 2,400 active;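 active = inhibition above the average of every tested compound plus 3 SD, cut at about 3.8% in these data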;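 note: 0% = DAX-1 cells with DMSO and 100% = no DAX-1 control cells with DMSO; active compounds raise luminescence by relieving repression of the StAR reporter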
# Target sequence (P51843 whole entry, looked up): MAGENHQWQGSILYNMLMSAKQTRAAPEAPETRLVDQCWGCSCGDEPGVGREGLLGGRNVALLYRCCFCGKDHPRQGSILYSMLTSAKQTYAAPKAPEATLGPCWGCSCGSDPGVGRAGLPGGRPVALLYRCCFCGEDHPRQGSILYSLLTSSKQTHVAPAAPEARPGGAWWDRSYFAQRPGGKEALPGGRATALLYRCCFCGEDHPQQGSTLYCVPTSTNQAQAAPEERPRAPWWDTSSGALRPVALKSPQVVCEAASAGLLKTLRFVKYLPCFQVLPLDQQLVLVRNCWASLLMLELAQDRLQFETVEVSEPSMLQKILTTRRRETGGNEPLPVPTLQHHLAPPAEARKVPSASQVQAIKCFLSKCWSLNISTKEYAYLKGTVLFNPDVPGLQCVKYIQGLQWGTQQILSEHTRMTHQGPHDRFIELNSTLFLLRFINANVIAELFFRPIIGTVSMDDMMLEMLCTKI
# SF1 AF2mut Luc – counter-screen for DAX1 inhibitors: nonselective inhibitors with SF-1 AF2 mutant. 78% of 2,400 active. HEK293 StAR-luciferase, luminescence. inhibition, % at 6.8 µM. shares compounds with DAX1 inh-2;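 active = inhibition above the mean of all tested compounds plus 3 SD, cut at about 3% in these data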;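 note: 0% = DAX-1 transfected cells with DMSO and 100% = cells without DAX-1 with DMSO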
# LXR ag – activates human LXR-beta, counter-screen for hcDAF-12 agonists | shares compounds with hcDAF12 agonist | HEK293 Gal4-LXR tk-luc reporter, luminescence, 24 h; normalized: DMSO 0%, positive control 100% | activation, % at 6.8 µM | 3,400 tested, under 10 active | AID 743027;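 active = mean percent activation of the reporter above a cutoff set as the average over tested compounds plus their standard deviation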
# hcDAF12 ag – hcDAF-12 agonism, confirmation assay; activation, % at 6.8 µM; 61% of 3,400 active; shares compounds with hcDAF12 agonist; HEK293 hcDAF-12 lit1-tk-luc reporter, luminescence; % of Δ7-dafachronic acid response;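 active = mean activation across triplicate tests above the threshold derived from the earlier primary screen, cut at about 5.5% in these data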;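 note: 0% = DMSO only wells and 100% = 3 µM Δ7-dafachronic acid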
# hgDAF12 ag – hgDAF-12 agonism, confirmation assay | shares compounds with hgDAF-12 ag | HEK293 GAL4-hgDAF12 luciferase reporter, agonist mode; percent of butyrate response | activation, % at 6.8 µM | 80% of 3,300 active | AID 743050;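 active = mean activation over triplicate wells above the hit cutoff derived from the earlier primary screen, cut at about 11% in these data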;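 note: 0% = DMSO low control and 100% = 2 mM sodium butyrate high control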
# LXRb DAF12 ctr – activates human LXR-beta, counter-screen for DAF-12 agonists; shares compounds with hgDAF-12 ag; HEK293 Gal4-LXR luciferase reporter, 24 h; activation, % at 6.8 µM; 3,300 tested, under 10 active;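 active = mean activation of the triplicate above a set limit carried over from the primary screen, none filed active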
# Starred values were filed as active, the others as inactive; / = no result shown. The list is not random: actives were taken first. Their share in the collection is about 4.1%.
SMILES,hgDAF-12 ag,ssDAF12 agonist,hcDAF12 agonist,DAX1 inh-1,DAX1 inh-2,DAX1 conf,SF1 AF2mut Luc,hgDAF12 ag,LXRb DAF12 ctr,others
COc1ccc(/C=C2\CC3(OC(=O)c4ccc(F)cc4)CCCN2C3)cc1 (stereo unspecified),-1.1,-0.5,2.6,/,-0.7,/,/,/,/,
Cc1cc(C)nc(NC(=S)NC(=O)c2ccccc2)n1,0.9,0.2,-0.5,1.7,0.3,/,/,/,/,
CC(/C=N/NC(=O)c1ccco1)=C\c1ccccc1,17.7*,-0.2,5.5,0.8,6.0*,17.9*,9.0*,14.1*,0.9,
CCC(C)c1ccc(NC(=O)c2cccs2)cc1 (stereo unspecified),19.3*,1.7*,8.2*,-0.2,7.2*,18.8*,6.4*,20.4*,1.0,LXR ag=1.6;hcDAF12 ag=7.8*
CC(C)(C)n1nnnc1C(c1ccccc1)N1CCCN(Cc2ccc(F)cc2)CC1 (stereo unspecified),1.9,-0.2,0.2,/,-2.5,/,/,/,/,
COc1ccc(/C=C2\SC(=S)N(CCCC(=O)Nc3ccc(O)cc3)C2=O)cc1,-8.1,-3.2,-5.2,-1.7,-0.1,/,/,/,/,
O=C1c2ccccc2C(c2nnnn2-c2ccc3c(c2)OCCO3)N1CCc1ccc(O)cc1 (stereo unspecified),-1.3,-0.6,0.4,/,2.8,/,/,/,/,
COC(=O)[C@H](C)NC(=O)[C@H](CC(C)C)NC(=O)OC(C)(C)C,-2.9,-1.1,-0.3,/,-0.4,/,/,/,/,
C[C@@H](CO)N(CCc1cn(Cc2ccccc2)nn1)S(=O)(=O)c1ccccc1Br,-2.0,-1.2,-2.7,/,-0.6,/,/,/,/,
COc1ccc(Cn2nnc(C(=O)Nc3ccc(F)cc3)c2N)cc1,1.2,-0.2,0.5,-0.1,-0.8,/,/,/,/,
CS(=O)(=O)N1CCCCC1c1cc(C(=O)Nc2cccc(C#N)c2)no1 (stereo unspecified),4.0,-0.7,-2.2,/,2.0,/,/,/,/,
CCC(=O)Nc1ccc2c(c1)ncn2-c1ccc(C)cc1,13.4*,-0.3,2.6,1.6,7.4*,9.0*,5.5*,11.0*,0.4,
Cc1cccc(NC(=O)c2cnc3ccccn3c2=O)c1,22.4*,0.5,8.8*,0.9,7.7*,10.6*,4.4*,16.6*,1.2,LXR ag=1.6;hcDAF12 ag=6.1*
O=[N+]([O-])c1ccccc1OCc1nc(-c2cccs2)no1,13.8*,0.5,4.5,2.2,8.5*,11.3*,6.2*,14.2*,0.9,
O=C(Nc1ccc(-c2nc3cccnc3s2)cc1)c1ccco1,19.3*,2.0*,6.4*,0.9,8.9*,16.7*,8.4*,18.3*,1.2,
CC(C)C[C@H]1COc2cc(N3CCCC3)ccc2S(=O)(=O)N1,-1.7,-1.6,-1.5,/,-0.9,/,/,/,/,
O=C1NC[C@H](CCCCN2CCN(CCc3ccc(O)cc3)C(=O)C2=O)N(CCC2CCCCC2)C1=O,2.8,0.2,-0.1,/,0.1,/,/,/,/,
Cn1cccc1C(=O)Nc1ccc(N2CCOCC2)cc1,18.4*,0.9,3.6,0.7,8.2*,8.3*,4.4*,16.2*,0.7,
CC1CCC(NC(=O)COC(=O)c2ccco2)CC1 (stereo unspecified),3.5,-1.1,2.7,-0.7,-0.5,/,/,/,/,
N#Cc1ccccc1OCC(=O)Nc1ccc2c(c1)OCO2,20.3*,0.5,1.9,3.7,5.9*,6.5*,4.0*,13.3*,0.5,
O=C(OCC(=O)N1CCc2ccccc2C1)c1c(F)cccc1Cl,15.6*,-0.1,4.1,1.5,5.6*,10.3*,7.3*,17.9*,0.9,
Cc1ccn2c(Cc3ccccc3)c(-c3ccc(Br)cc3)nc2c1,16.9*,0.0,1.3,1.6,8.4*,5.3*,0.8,2.0,0.2,

# Compound activity: PubChem BioAssay, The Scripps Research Institute Molecular Screening Center
